# FMDV antiviral: antivirals against foot and mouth disease virus; FMDV antiviral cell-based qHTS; Potency, µM (top dose mostly 57.9 µM), inactives show at the highest dose activity change, negative = inhibition, usual class: inhibitors; AID 1159524; actives 1.2% (n = 410,000); calls by dose curve; tested in HEK293T cells; further: read-out not given here; potency means the concentration at half of the fitted maximal effect; nearly all actives have a fitted effect of over 45% in size
# VACV Venus inh: inhibitors of vaccinia virus (Venus reporter); Potency, µM (highest dose often 36.5 µM), for inactives: at the top dose activity change, negative = inhibition, hits mostly inhibitors; Vaccinia virus Venus reporter expression, fluorescence; actives 0.46% (n = 330,000); AID 720580; calls by dose curve; tested in A549 cells; further: potency means the concentration at half of the fitted maximal effect; nearly all actives have a fitted effect of over 30% in size
# Lassa entry inh: blocks Lassa virus binding to or entry into cells | Potency, µM (highest dose often 37.9 µM), for the others: top-dose activity change, negative = inhibition, usual class: inhibitors | Lassa virus pseudotype entry inhibition, cell reporter | actives 1.2% (n = 300,000); calls by dose curve; tested in HEK293 cells; further: potency means the concentration at half of the fitted maximal effect; nearly all actives have a fitted effect of over 50% in size
# Vaccinia mCherry: vaccinia inhibition (mCherry reporter). actives 0.63% (n = 310,000). Vaccinia virus mCherry reporter infection, fluorescence. Potency, µM (titrated, usually from 36.5 µM), for the others: top-dose activity change, negative = inhibition, most hits filed as inhibitors. AID 720579; calls by dose curve; tested in A549 cells; further: potency means the concentration at half of the fitted maximal effect; nearly all actives have a fitted effect of over 35% in size
# MARV entry inh: Marburg virus entry inhibition | AID 540276 | actives 1.8% (n = 300,000) | Marburg virus pseudotyped entry inhibition, cell reporter | Potency, µM (series often up to 37.8 µM), for the others: top-dose activity change, negative = inhibition, actives largely listed as inhibitors; calls by dose curve; tested in HEK293 cells; further: potency means the concentration at half of the fitted maximal effect
# HCMV inh: inhibitors of human cytomegalovirus | HFF cells, HCMV-luciferase reporter, 72 h; hits give low values | AID 1259415 | activity change, negative = inhibition, % at 57.5 µM | actives 4.5% (n = 410,000); in the data active means activity change below about -60%; inconclusive means no clear call, values can overlap the other calls; inactive means above about -39%
#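 Luciferase read-out from HCMV-luciferase-infected HFFs (MOI 1 PFU/cell) 72 h post infection at 37C; compounds added after 16 h cell attachment; activity normalized between buffer-only basal and Salinomycin (10uM) inhibitor controls.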
# Numbers without * were called inactive; i = inactive; ? = inconclusive; . = not tested or not shown; + = active, no number; ! = repeats disagree; [ ] = dose if it differs, or a comment. An excerpt weighted towards active compounds, which were near 6.5% of everything screened. On the % scale 0 is the no-effect control and ±100 the full control effect.
SMILES,FMDV antiviral,VACV Venus inh,Lassa entry inh,Vaccinia mCherry,MARV entry inh,HCMV inh
CN(C)c1ccc(CNC(=O)Cn2c(-c3cccs3)cc3cc(Cl)ccc32)cc1,-6.6%,-18.6%,8.5%[46.1 µM],-20.8%,.,-71.0*
O=C1C=CN(S(=O)(=O)c2ccc(F)cc2)C(c2cccs2)C1 (stereo not given),.,.,.,.,.,-2.5
O=C(Cn1cc(S(=O)(=O)Cc2ccc(F)cc2)c2ccccc21)NCc1ccccc1Cl,-8.7%,-2.1%,?,i,.,0.0
COc1ccc(/C=N/NC(=O)c2nc(-c3ccccc3)n(-c3ccccc3)n2)c(O)c1,-23.6%,?,?,3.16µM*,?,?
COc1ccc(C2=CC(c3cccc(C)c3)n3nnnc3N2)cc1 (stereo not given),0.2%,-12.4%,-11.5%[46.1 µM],-7.9%,.,-13.0
Cc1c(C(=O)NCc2nccs2)cnn1-c1ncc2c(n1)-c1ccccc1CC2,40.3%,?,.,?,.,.
CN1c2ccccc2C(C)(C)C12C=Cc1cc(O)ccc1O2 (stereo not given),.,62.5%,14.6µM*,i,?,-37.7
COc1ccc(N(CC(=O)NCCc2ccccc2)S(=O)(=O)c2ccc(OC)c(OC)c2)cc1,-6.4%,0.8%,6.31µM*,-3.4%,.,-3.9
COc1ccc(NC(=O)C2CCCN(C(=O)c3cnn(-c4ccccc4)c3-n3cccc3)C2)cc1 (stereo not given),-12.2%,-23.1%,?,-28.8%,?,?
CC1CC(N(C(=O)c2ccc(Cl)cc2)c2ccccc2)c2ccccc2N1C(=O)c1ccco1 (stereo not given),?,?,20µM*,.,?,-26.9
CCCCCCCn1ccc(O)c(CC(=O)OC)c1=O,-0.1%,-12.5%,6.0%,i,11.5%[46.1 µM],45.2
CCc1ccc(NC(=O)C(=O)NCC(c2cccnc2)N2CCc3ccccc3C2)cc1 (stereo not given),10µM*,-28.7%,18.2%[46.1 µM],-23.9%,.,-27.6
COc1ncc2nc(-c3cccs3)c(=O)n(-c3ccccc3)c2n1,12.1%,.,.,.,.,.
O=C(CCCN1C(=O)/C(=C/c2ccccc2Cl)SC1=S)NNC(=O)c1ccc(Cl)cc1Cl,8.91µM*,-8.4%,.,-6.2%,.,-64.4*
O=C(/C=C/c1ccco1)Oc1cc(Br)cc(/C=N/NC(=O)c2ccccc2O)c1,?,?,11.2µM*,2.82µM*,?,-100.7*
Nc1ncnc(Sc2ccc(Cl)cc2)c1[N+](=O)[O-],?,?,?,-25.5%,?,11.2
CCCCCc1cc(=O)oc2c(C(CCN3CCCC(C)C3)c3ccc4c(c3)OCO4)c(OC)cc(OC)c12 (stereo not given),27.1%,?,.,-15.0%,.,?
CCC(NC(=O)NNC(N)=S)(C(F)(F)F)C(F)(F)F,-7.2%,28.2µM*,-10.7%,?,?,29.0
CCC(C)Sc1oc(-c2ccco2)nc1S(=O)(=O)c1ccc(C)cc1 (stereo not given),26.2%,-12.9%,-9.6%[46.1 µM],-14.3%,10µM*,-15.9
Cc1ccc(CNC(=O)CCS(=O)(=O)c2cc3c(cc2Cl)NC(=O)CO3)cc1,-4.5%,-3.0%[7.34 µM],?,1.8%,.,-104.8*!
C=CCNc1nc2c(c(=O)n(C)c(=O)n2C)n1CCCCCC,14.1µM*,.,-42.4%,.,?,-96.5*
CN(C)c1ccc(/C=C/c2cc3ccccc3c[n+]2C)cc1,.,-41.0%,.,-24.6%,.,.
CCN(C(=O)C(NS(=O)(=O)c1ccc(Br)s1)c1ccccc1)c1ccc(C)c(C)c1 (stereo not given),-24.0%,?,?,-4.1%,?,-64.4*
CCC(C(=O)N(C)Cc1ccccc1)n1nc(C)c2sc3ccccc3c2c1=O (stereo not given),-20.1%,-14.5%,1.7%[46.1 µM],-13.8%,2.5%[46.1 µM],-14.6
COc1ccc(NCc2nnc(SCC(=O)Nc3nc(-c4ccccc4)cs3)n2-c2ccccc2)cc1,-11.8%,-21.6%,4.1%,i,?,-82.5*
SMILES,FMDV antiviral,VACV Venus inh,Lassa entry inh,Vaccinia mCherry,MARV entry inh,HCMV inh
O=[N+]([O-])c1ccc(N2CCCCCC2)c2nonc12,-6.9%,i,?,-14.7%,-23.8%[46.1 µM],-16.8
CCc1ccc(OCCn2c(C3CC(=O)N(Cc4ccc(F)cc4)C3)nc3ccccc32)cc1 (stereo not given),-40.7%,11.2µM*,-21.1%[46.1 µM],?,?,-105.2*
Cn1c(NCC(O)c2ccccc2)nc2c1c(=O)n(Cc1ccc(Cl)cc1)c(=O)n2C (stereo not given),-28.9%,?,-16.7%,.,-6.7%,-19.6
CCc1cc(SC#N)cc(C)c1N,-16.2%,.,.,.,.,-12.6
C/C(=C1/SC(N2CCCC2)=NC1=O)c1ccc(Br)cc1,-28.9%,-9.1%,4.47µM*,.,4.47µM*,-4.9
Cc1cc(C)cc(N(CC(=O)NCc2ccc3c(c2)OCO3)C(=O)CCC(=O)Nc2ccccn2)c1,?,-10.2%,10µM*,.,?,1.5
Cc1ccc(O)c(NC(=O)COCc2cc(-c3ccco3)on2)c1,-8.3%,-27.8%,?,-7.8%,.,+
O=S(=O)(O)c1cc(O)c2c(O)c(N=Nc3cc(Cl)ccc3O)c(S(=O)(=O)O)cc2c1,12.6µM*,421.0%,?,491.2%,?,.
CC(C)CNc1c2c(nc3ccccc13)CCC2,?,?,?,-28.5%,?,-68.2*
CCOc1ccc(S(=O)(=O)NCC(c2ccco2)S(=O)(=O)c2ccc(F)cc2)cc1 (stereo not given),16.1%,-20.7%,-19.1%[46.1 µM],-24.8%,.,-22.0
Cc1ccc(NC(=O)CSc2c3c(nc4ccccc24)CCCC3)cc1F,-28.2%,-17.9%,-11.3%[46.1 µM],-28.2%,-1.6%[46.1 µM],-17.6
Cc1ccccc1Nc1nn2c(=O)c3ccc(C(=O)NCc4cccs4)cc3nc2s1,-3.0%,?,?,-22.7%,.,-18.9
Cn1cnc(S(=O)(=O)N2CCC(C(=O)N3CCN(c4ccccc4F)CC3)CC2)c1,-20.1%,-4.4%,?,-8.6%,.,-15.9
COc1c(C)cc(S(=O)(=O)NCCc2c(C)[nH]c3ccccc23)c(C)c1C,67.0%,-9.4%,?,-11.4%,-12.1%[46.1 µM],25.6
O=C(NCc1nc(-c2ccc(C(F)(F)F)cc2)no1)Nc1ccc(OC(F)(F)F)cc1,-12.3%,?,?,?,?,-97.1*
CC1CCCN(S(=O)(=O)c2cc(C(=O)NCCc3ccc(S(N)(=O)=O)cc3)ccc2Cl)C1 (stereo not given),17.8µM*,.,.,.,.,?
COc1cc(C(C)=NNC(=O)c2ccncc2)ccc1O,4.4%,-4.1%,4.5%,-12.5%,3.0%,-100.9*
COc1ccc(CN2C[C@H](Sc3nc4ccccc4[nH]3)C[C@H]2C(=O)N(C)C)c2ccccc12,0.9%,-1.4%,.,-16.9%,.,.
Fc1ccc(NCc2ccccc2-c2nnc(-c3ccccc3Cl)o2)cc1Cl,18.5%,-12.3%,1.0%[46.1 µM],-11.3%,?,35.1

# Assay outcomes (PubChem)
